Screening data deposited in PubChem BioAssay by several laboratories.
Compounds with a hit are over-represented: about 1.8% of the library has one in this group of screens.
MRP resist rev – reverses drug resistance mediated by MRP; H69AR cells + 2 uM doxorubicin, CellTiter-Glo, 72 h; differential viability (reversal), % at 10 µM; 0.04% of 85,000 active; AID 602;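 active = viability drop by adding the cancer drug above about 55%, with treated viability meeting a 40% cutoff, limit read from the data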;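 note: viability without doxorubicin minus viability with 2 µM doxorubicin for each compound; larger differential means the compound sensitizes cells more to doxorubicin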
GALR2 blocker – blocks the human galanin receptor 2; GALR2-expressing cells, antagonist mode; 0.39% of 140,000 active; O43603; inhibition, % at 4 µM; in the data active = inhibition above about 27%;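 note: cells stimulated with galanin 1-16 at roughly its EC80; 0% = agonist challenge control and 100% = basal control without agonist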
S1P2 agonist – agonists of human S1P2 receptor | activation, % at 4.5 µM | S1P2-expressing cell line, agonist reporter read-out | 0.46% of 97,000 active; in the data active = activation above about 16%;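 note: 0% = vehicle low control and 100% = maximal reference agonist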
Target sequence (O95136 whole entry, looked up): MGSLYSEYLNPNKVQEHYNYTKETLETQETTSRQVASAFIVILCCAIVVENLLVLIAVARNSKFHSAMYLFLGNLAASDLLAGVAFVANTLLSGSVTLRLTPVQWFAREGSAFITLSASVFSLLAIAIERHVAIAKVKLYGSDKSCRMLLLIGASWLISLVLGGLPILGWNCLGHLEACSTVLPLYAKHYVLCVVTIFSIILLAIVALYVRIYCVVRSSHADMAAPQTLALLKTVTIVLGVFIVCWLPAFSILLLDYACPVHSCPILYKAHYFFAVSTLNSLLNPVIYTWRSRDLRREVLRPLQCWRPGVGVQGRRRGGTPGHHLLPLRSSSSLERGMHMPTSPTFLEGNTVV
S1P2 blocker – blocks the human S1P2 receptor | O95136 | cell-based S1P2 antagonist assay, inhibition at 5 uM | inhibition, % at 5 µM | 0.21% of 97,000 active | AID 736; in the data active = inhibition above about 45%;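 note: CRE beta-lactamase reporter cells expressing human S1P2 stimulated with S1P; 0% = agonist at EC80 alone and 100% = agonist plus reference antagonist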
GALR2 agonist – GALR2 (human) receptor agonism; 0.48% of 140,000 active; AID 803; GALR2-expressing cells, agonist activation read-out; O43603; activation, % (concentration not given with the values); in the data active = activation above about 5%, passing the limit was not always enough;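 note: 0% = vehicle buffer wells and 100% = reference agonist at full effect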
MRP1 act – activators of MRP-1. H69AR cells + doxorubicin, viability rescue, CellTiter-Glo. 0.61% of 140,000 active. viability increase, % at 10 µM;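 active = viability gain under doxorubicin at or above a set limit, the compound median plus 3 SD, cut at about 4.7% in these data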;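 note: MRP-1 overexpressing cells given doxorubicin 25 µM after compound pretreatment; 18-22 h compound pretreatment then 72 h with doxorubicin before readout; 0% = doxorubicin-only wells and 100% = vehicle-treated cells without doxorubicin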
Active calls of the source: *; nt = not tested or not shown.

SMILES	MRP resist rev	GALR2 blocker	S1P2 agonist	S1P2 blocker	GALR2 agonist	MRP1 act
CCOC(=O)c1sc(=S)n(-c2ccc(Cl)cc2)c1SC	nt	1.1	-2.2	12.1	-1.1	-0.2
COc1cc(-c2nnc(CSc3nnc(Nc4ccc(Oc5ccccc5)cc4)s3)o2)cc(OC)c1OC	nt	-7.7	nt	nt	-0.1	-2.5
COC(=O)C1=C(O)C(C(=O)OC)C(c2ccc(C)cc2)C(C#N)(C#N)C1c1ccc(C)cc1 (stereo not given)	0.3	7.6	-1.1	2.0	-0.3	-8.0
CCCn1c(NC(=O)c2ccc(Cl)c(S(=O)(=O)N3CCCC3)c2)nc2ccccc21	-22.3	-4.3	-10.8	37.5	-2.4	-6.2
COc1ccccc1-c1nnc2sc(-c3ccc(N(C)C)cc3)nn12	nt	29.4*	nt	nt	3.0	-3.3
Cc1ccc2nc(-c3ccc(NS(=O)(=O)c4ccc(F)c(F)c4)cc3)sc2c1	nt	4.9	nt	nt	2.3	-2.0
CSc1sc2ccccc2[n+]1CCCS(=O)(=O)[O-]	nt	-9.8	25.6*	3.2	-1.7	-1.1
COc1ccccc1OCCOc1ccc(/C=C2/C(=N)N3OC(C)=CC3=NC2=O)cc1OC	nt	0.2	-4.1	-6.9	-2.5	-3.1
CCn1c2ccccc2c2nnc(SCC(=O)Nc3ncccn3)nc21	14.6	9.9	nt	nt	-0.9	-0.6
COc1ccc(/C=N/Nc2nc(-c3ccc(Cl)cc3)cc(C(F)(F)F)n2)cc1OC	nt	-10.8	nt	nt	-0.1	5.6*
COc1ccc(-c2cnnc(N/N=C/c3ccc(OC)c(OC)c3)n2)cc1	nt	6.3	nt	nt	-0.2	-5.1
COc1ccc(Cl)c(Cn2c(NCc3ccco3)nc3c2c(=O)n(C)c(=O)n3C)c1	-2.2	-1.9	2.7	23.5	-2.9	-4.1
CCc1nc2ccccc2c(C(=O)OCC(=O)Nc2cccc(S(=O)(=O)N3CCOCC3)c2)c1C	-24.5	13.3	17.8*	15.2	0.1	-5.0
Cc1cccn2c(=O)c3cc(C(=O)NCCN4CCOCC4)c(=N)n(CCc4ccccc4)c3nc12	-5.2	-28.6	38.7*	-31.9	7.9*	-2.9
COc1ccc(OC)c(NC(=O)CN(c2ccc(C)cc2)S(=O)(=O)c2c(C)noc2C)c1	-7.4	-9.6	-7.2	-1.4	6.9*	-0.5
Cc1cnn(-c2cc(Oc3ccccc3)ncn2)c1	4.2	-1.4	-4.0	24.9	-1.7	4.8*
N#Cc1c(N)n(CCOC(=O)c2cccc(Br)c2)c2nc3ccccc3nc12	5.8	-19.0	3.2	-35.9	7.1	5.7*
O=c1ccn(-c2cccc(C(F)(F)F)c2)nc1-c1ccn(-c2ccccc2)n1	nt	2.5	25.2*	-26.9	-1.0	-4.4
COc1ccc(Br)cc1CN1CCCC(C(=O)N2CCCCC2)C1 (stereo not given)	17.6	-7.0	-2.0	-2.8	-2.1	-2.5
CCCn1c(C)cc(/C=C(\C#N)C(=O)OCC(=O)Nc2ccc(OC)c(Cl)c2)c1C	nt	-11.1	nt	nt	-0.7	9.4*
Cc1ccc(N(C)S(=O)(=O)c2cccc(C(=O)Oc3ccc4c(C)cc(=O)oc4c3)c2)cc1	nt	4.6	nt	nt	-2.1	4.8*
CCOc1ccc(N(CC(=O)NCc2ccccc2)S(=O)(=O)c2c(C)noc2C)cc1	6.8	-0.4	-4.3	11.9	-3.1	-0.6
CCC(C)(C)NC(=O)c1ccc2c(c1)S(=O)(=O)c1ccccc1C2=O	nt	-18.7	22.7*	-41.0	0.6	-1.6
O=C(NCCc1ccccc1)C1CCCN1C(=O)Nc1ccc(F)cc1 (stereo not given)	9.1	9.7	nt	nt	-1.3	-0.4
COc1cccc(CNC(=O)CN(c2cc(C)cc(C)c2)S(=O)(=O)c2c(C)noc2C)c1	4.8	7.5	109.2*	13.9	-0.9	-0.7
SMILES	MRP resist rev	GALR2 blocker	S1P2 agonist	S1P2 blocker	GALR2 agonist	MRP1 act
Cc1nc2ccccn2c1/C(O)=C1\C(=O)C(=O)N(CCCN(C)C)C1c1ccc(F)cc1 (stereo not given)	-44.9	0.3	-8.5	17.1	-0.9	nt
CCN(CC)CCNC(=O)c1ccc(CS(=O)(=O)c2ccc(Br)cc2)o1	12.3	0.1	-1.6	12.4	0.2	-3.1
CCN=C(NC#N)SCc1c(F)cccc1Cl	nt	-9.7	nt	nt	0.0	-1.6
O=C1CCC([N+](=O)[O-])C(c2ccc(Cl)cc2Cl)N1 (stereo not given)	-10.3	-3.2	0.2	5.6	-0.7	-1.3
Cc1ccccc1-n1nc(C(=O)c2cccs2)cc(-c2nc3ccccc3[nH]2)c1=N	-20.1	11.7	24.3*	-12.3	-2.6	-4.5
N#CCSc1nc2ccc(N3CCCCC3)cc2c(=O)n1Cc1ccccc1	-1.1	6.0	11.8	-7.2	-1.0	4.8*
O=C(NS(=O)(=O)Oc1ccc(Cl)cc1)OC[C@@H]1CCCN2CCCC[C@H]12	nt	0.5	nt	nt	-0.9	0.8
Cc1ccc(C(=O)COc2ccccc2-c2ccccc2)cc1C	nt	2.1	nt	nt	-2.0	5.0*
Cc1ccc(C(=O)NC(C)c2ccc(F)cc2)cc1 (stereo not given)	nt	14.4	nt	nt	-1.3	6.3*
COc1ccc(C(=O)NCc2ccc(-c3nc4ccccc4s3)cc2)cc1	nt	-1.3	-2.1	-0.2	-2.1	7.5*
CC(C)c1nnc(NC(=O)CSc2nc3ccccc3s2)s1	-0.9	13.6	-5.1	-12.3	-3.3	-0.9
Cc1ccc(NC(=O)CS(=O)CC(=O)Nc2ccc3c(c2)OCO3)cc1Cl (stereo not given)	1.9	-6.2	-5.6	0.3	-2.5	-0.1
Cc1cccc2c1N1C(=O)c3c(C(=O)O)cccc3C1CC2C (stereo not given)	4.3	0.4	-2.6	-2.6	-2.4	-2.3
COc1ccc(-n2nc(C(=O)c3cccs3)cc(-c3nc4ccccc4[nH]3)c2=N)cc1	1.0	6.6	22.3*	-44.8	-1.4	-8.3
COC(=O)c1cc(C(C)=O)n2ccccc12	nt	-10.3	2.1	-19.5	0.0	-0.5
CCOc1cc(Br)ccc1S(=O)(=O)NCc1ccccc1	nt	-1.9	-1.9	-8.6	-2.1	-3.0
COc1ccc(Cn2c(N)c(C#N)c3nc4ccccc4nc32)cc1	nt	-9.1	31.2*	-61.6	3.0	-0.3
Cc1ccc(S(=O)(=O)N2CCC(C(=O)N[C@@H](C)C(=O)Nc3ccc4c(c3)OCO4)CC2)cc1	0.9	-30.8	-4.6	11.6	-0.2	6.2*
Cc1cccc(OCC(O)CN2CC3(C)CC2CC(C)(C)C3)c1 (stereo not given)	nt	3.6	nt	nt	6.8*	-1.9
O=C(O)C1C(c2ccccc2)C(C(=O)Oc2ccccc2)C1c1ccccc1 (stereo not given)	-3.4	-3.9	-5.9	9.0	-0.6	-1.0
O=C(NC1CCCC1)C(c1c[nH]c2ccccc12)N(C(=O)Cn1nnc(-c2ccc(Cl)cc2)n1)c1ccccc1 (stereo not given)	nt	-9.2	-6.9	-6.3	-0.6	11.0*
COC(=O)c1ccc2c(=O)n(CCN3CCOCC3)c(SCC(=O)NC3CCCCC3)nc2c1	4.4	nt	nt	nt	nt	nt
CCC(C)NC(=O)C1CCN(c2nc(OC)nc(OC)n2)CC1 (stereo not given)	21.2	-3.4	22.4*	-4.3	-1.6	-2.9
COc1ccc(OC)c(NC(=O)CSc2nc3c(c(=O)n(C)c(=O)n3C)n2C)c1	-8.2	6.7	17.5*	-42.0	0.2	-1.0
